p53 reactivation: qHTS assay for re-activators of p53 using a Luc reporter; Potency, µM (top dose mostly 92.2 µM), usual class: activators; H1299 p53-A138V BP100-luciferase reporter, luminescence, 24 h; 0.063% of 320,000 active; note: nearly all actives have a fitted effect of over 45% in size
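H1299 (p53-null), stable ts p53-A138V + BP100-Luc; 1000 cells/well, Opti-MEM/10% FBS; cpd 4 pt, 1:5; 24 h, 37 deg C, 5% CO2; detection reagent 10 min RT; luminescence.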
GLP1R inv ag: qHTS of GLP-1 Receptor Inverse Agonists (Inhibition Mode). Glucagon-like peptide 1 receptor (Homo sapiens), P43220. HEK293 GLP-1R CRE-luciferase, luminescence, 24 h; GLP-1R form is constitutively active. Potency, µM (titrated, usually from 38.3 µM), most hits filed as inhibitors. 1.6% of 410,000 active. AID 624417, 2012; note: nearly all actives have a fitted effect of over 55% in size
Target sequence (P43220 whole entry, looked up): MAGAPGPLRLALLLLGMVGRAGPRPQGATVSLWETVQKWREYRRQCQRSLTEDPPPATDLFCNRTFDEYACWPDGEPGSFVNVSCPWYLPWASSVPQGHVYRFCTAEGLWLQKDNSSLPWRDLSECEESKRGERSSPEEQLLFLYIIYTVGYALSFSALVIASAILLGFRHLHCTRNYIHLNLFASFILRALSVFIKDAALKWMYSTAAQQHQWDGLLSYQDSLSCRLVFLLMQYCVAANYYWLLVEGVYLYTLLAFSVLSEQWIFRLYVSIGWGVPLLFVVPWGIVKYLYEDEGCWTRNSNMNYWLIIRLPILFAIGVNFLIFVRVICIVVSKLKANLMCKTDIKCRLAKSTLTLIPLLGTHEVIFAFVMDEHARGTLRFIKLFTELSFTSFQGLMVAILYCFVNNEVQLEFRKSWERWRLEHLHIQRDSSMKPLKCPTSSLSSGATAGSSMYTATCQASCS
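Luminescence readout: a drop in cAMP-driven luciferase signal flags inverse agonism at a constitutively active GLP-1R stably expressed in HEK293. Compound exposure lasted 24 hr at 37 deg C, 5% CO2.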
GLP1R cytotox: qHTS of GLP-1 Receptor Inverse Agonists: Cytotox Screen; HEK293 cAMP-luciferase reporter cells, luminescence, 24 h; Potency, µM (top dose mostly 38.3 µM), actives largely listed as inhibitors; 0.13% of 410,000 active; AID 624418, 2012;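 note: loss of luciferase light is scored as toxicity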
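Here, cytotoxicity is scored as loss of luminescence. The MLSMR collection was tested on cells seeded in medium containing 10% Nu serum, with a 24 hr compound exposure preceded by 12 hours of culture.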
ClpP mod: qHTS Assay for Activators of ClpP | ATP-dependent Clp protease proteolytic subunit (Bacillus subtilis (strain 168)), P80244 | purified B. subtilis ClpP, FRET peptide cleavage, 20 min | Potency, µM (series often up to 57.5 µM) | 1.9% of 340,000 active; active = well fitted falling curve with a large enough effect; inconclusive = small, poorly fitted or top-dose-only effect; inactive = no such curve, though single readings can be large or run the other way; note: the source files actives as falling curves though it sought activators and does not explain the sign; nearly all actives have a fitted effect of over 65% in size
Target sequence (P80244 whole entry, looked up): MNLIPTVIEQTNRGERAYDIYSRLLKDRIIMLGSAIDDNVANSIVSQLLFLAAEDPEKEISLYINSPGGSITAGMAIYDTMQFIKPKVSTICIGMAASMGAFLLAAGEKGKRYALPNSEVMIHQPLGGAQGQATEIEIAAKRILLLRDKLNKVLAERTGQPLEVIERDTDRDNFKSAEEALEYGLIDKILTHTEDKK
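FRET quenching reversal measured ClpP activation: 10 microg/mL B. subtilis ClpP at pH 8 with the FRET-FV decapeptide, read at 430 nm after 320 nm excitation. The 20-min minus 0-min signal was scaled between DMSO/no-enzyme wells and ADEP (5.8 microM final).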
GLP1R ag: qHTS of GLP-1 Receptor Agonists; Glucagon-like peptide 1 receptor (Homo sapiens), P43220; HEK293 GLP-1R CRE-luciferase, luminescence, 4-6 h; cells express a hypersensitive GLP-1R form; Potency, µM (doses to about 45.6 µM), usual class: activators; 0.007% of 380,000 active
LDHA block: qHTS assay for inhibitors of human lactate dehydrogenase; L-lactate dehydrogenase A chain (Homo sapiens), P00338; purified LDHA, NADH/diaphorase-resazurin fluorescence; hits give low values; 0.15% of 480,000 active; activity change, % (values are at about 110 or 230 µM); in the data active = activity change below about -30%; inconclusive = mostly about -25% to -30%
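Human LDH5 (2 nM) was incubated with 0.06 mM NADH and 0.2 mM pyruvate for 5 min at room temperature in Tris pH 7.4. Remaining NADH was coupled through diaphorase/resazurin, and resorufin fluorescence was read at 0 and 20 min.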
Large screens that a line does not name were inactive. Sampled rows, rich in hits. Any-hit rate of the full collection: about 2.9%. Unless noted, calls come from the whole dose curve; as a rule, active = well fitted curve in the direction sought with a large enough effect; inconclusive = small, poorly fitted or top-dose-only effect, or another doubt; inactive = no such curve, though single readings can be large; an effect the other way counts as inactive or inconclusive.

Cc1c2cnn(CC(=O)Nc3c(F)c(F)cc(F)c3F)c(=O)c2c(C)n1Cc1ccc(F)cc1	none (no result: GLP1R inv ag, GLP1R cytotox, ClpP mod, GLP1R ag, LDHA block)
Cn1c(=O)c2c(ncn2CC(=O)NC(=O)NC2CCCC2)n(C)c1=O	LDHA block -34 (no result: p53 reactivation, GLP1R inv ag, GLP1R cytotox, ClpP mod, GLP1R ag)
COc1ccc(/C=N/NC(=S)Nc2ccccc2)cc1COc1ccc(F)cc1F	ClpP mod 35µM
CCN(C(=O)c1cc2c(s1)-c1c(C)cccc1OC2)c1cc(C)ccc1C	GLP1R inv ag 11.2µM (no result: p53 reactivation, GLP1R ag)
O=C(OC1CCOC1=O)c1cc(-c2ccc(Br)cc2)nc2ccccc12 (centres undefined)	ClpP mod inconclusive
CCOc1ccccc1CNC(=O)c1cc2oc3ccccc3c2n1C	ClpP mod 20µM
Cc1cc(=O)n(C(C)Cc2ccccc2)n1C(C)Cc1ccccc1 (centres undefined)	ClpP mod 32µM (no result: p53 reactivation)
CCCCCCC(O)(c1ccccc1)C(CN1CCOCC1)c1ccccc1 (centres undefined)	GLP1R inv ag 3.5µM, GLP1R cytotox inconclusive
CC(C)Cc1cc(C(=O)Nc2ccc3c(c2)OCO3)no1	p53 reactivation inconclusive, GLP1R inv ag 4µM
COc1cccc2c1cc1c(=O)n(CC(=O)N3CCN(c4cccc(C(F)(F)F)c4)CC3)nc(C)n12	ClpP mod 16µM (no result: p53 reactivation, GLP1R ag)
Clc1ccc(C2CC(c3ccccc3)Nc3ncnn32)cc1 (centres undefined)	GLP1R inv ag inconclusive
CN1CCC(N(C)S(=O)(=O)c2ccc(NC(=O)COc3ccc(F)cc3Cl)cc2)CC1	GLP1R inv ag 10µM
COC(=O)CSc1nc(N2CCCCC2)c2c(c1C#N)CCCC2	GLP1R inv ag 10µM, ClpP mod inconclusive
C(=C\c1nnc(-c2cccs2)o1)/c1ccccc1	ClpP mod 14.1µM
N=C(N)SCc1nc2ccccc2c(=O)n1-c1ccccc1Cl	p53 reactivation inconclusive, ClpP mod inconclusive
O=C(CN1CCCCCCC1)NC(=O)NC1CCCCC1	GLP1R inv ag 4µM (no result: ClpP mod)
O=C(CSc1cccc[n+]1[O-])c1ccccc1Br	GLP1R inv ag inconclusive, GLP1R cytotox 0.79µM (no result: ClpP mod)
Cc1ccc(S(=O)(=O)Nc2ccc3c4c(cccc24)CC3)c(C)c1	GLP1R inv ag inconclusive (no result: p53 reactivation)
COc1ccccc1OCC(=O)Nc1oc(-c2ccccc2)c(-c2ccccc2)c1C#N	GLP1R inv ag inconclusive, ClpP mod inconclusive
COc1ccccc1CNC(=S)NCc1ccc(Cl)cc1	GLP1R inv ag 10µM
CC[C@H](C)C(C(=O)N1CCN(C(=O)OC(C)(C)C)CC1)n1cc(C(CC(C)C)NC(=O)OC(C)(C)C)nn1 (some centres undefined)	none
CC1CCCN(C(=O)COC(=O)c2n[nH]c3ccccc23)C1 (centres undefined)	ClpP mod 22.4µM
COc1ccc(-c2nc3cc(C)ccn3c2NCc2ccc3c(c2)OCO3)cc1	GLP1R inv ag inconclusive, GLP1R cytotox inconclusive, ClpP mod 28.2µM
CCc1ccccc1NC(=O)Nc1cccn(Cc2ccccc2F)c1=O	GLP1R inv ag 10µM
CCCNC(=O)C1(C)CCN(C(=O)c2ccc3sccc3c2)C1 (centres undefined)	none (no result: p53 reactivation)
CCOC(=O)C(=NC(C)CC)NNc1ccc(Br)cc1 (centres undefined)	GLP1R inv ag 2.5µM (no result: ClpP mod)
CCC(=O)NC(=S)Nc1ccccc1F	ClpP mod 13µM
CN(CC(=O)NCC(=O)Nc1ccc(F)cc1)CC(=O)Nc1ccc(Cl)c(C(F)(F)F)c1	GLP1R inv ag inconclusive (no result: p53 reactivation)
Cc1cc(=O)[nH]c2ccccc12	none
COc1ccc(CCNC(=O)c2ccc(Cn3c(=O)c4ccccc4n(Cc4cccc(F)c4)c3=O)cc2)cc1OC	GLP1R inv ag inconclusive, GLP1R cytotox inconclusive, ClpP mod 35µM (no result: p53 reactivation)
O=C(Nc1cccc(C(=O)O)c1)/C(=C\c1ccco1)NC(=O)c1ccccc1Cl	none
COC(=O)c1cc(S(=O)(=O)NCCc2ccc(Cl)cc2)c[nH]1	GLP1R inv ag inconclusive
COCCNC(=O)CN1CCC(NC(=O)Nc2ccccc2)CC1	none
CCCCn1c(-c2cccs2)nc2nc3ccccc3nc21	ClpP mod inconclusive
CCOC(=O)C(C(=O)OCC)C(=O)c1cccc2ccc3ccccc3c12	GLP1R inv ag inconclusive (no result: p53 reactivation)
CCOc1ccc(OCc2ccc(C(=O)NN=Cc3ccc[nH]3)cc2)cc1	GLP1R inv ag inconclusive, GLP1R cytotox 2.24µM
CCn1c(SCC(=O)Nc2nccs2)nnc1-c1ccc(S(=O)(=O)N2CCCCCC2)cc1	none
CC(O)CNCCCOc1ccc(Cl)cc1C(C)(C)C (centres undefined)	GLP1R inv ag 1.6µM, GLP1R cytotox inconclusive (no result: ClpP mod)
COc1ccccc1Cn1c(=O)oc2ccccc21	none (no result: p53 reactivation)
C=CCSC1=C(C#N)C(c2ccc(OCC)cc2)CC(=O)N1 (centres undefined)	none
CCN(CC)c1ccc(/C=C(/C#N)c2nc3ccccc3[nH]2)c(OC(C)C)c1	GLP1R inv ag 1.78µM
O=C(COC(=O)c1ccc(C(=O)c2ccccc2)cc1)c1ccc(-c2ccccc2)cc1	none (no result: p53 reactivation, GLP1R inv ag, GLP1R cytotox, ClpP mod, GLP1R ag)
CC1CCCCC1NC(=O)CN1CCN(S(=O)(=O)c2ccc(Br)s2)CC1 (centres undefined)	GLP1R inv ag inconclusive, ClpP mod 14µM
S=C(Nc1ccccc1)Nc1ccc(Br)cn1	GLP1R inv ag inconclusive, GLP1R cytotox 3.55µM (no result: ClpP mod)
COc1ccccc1C(c1nnnn1CC1CCCO1)N1CCC(C(N)=O)CC1 (centres undefined)	none
COCCCNC(=O)CS(=O)Cc1nc(-c2ccc(OC)c(OC)c2)oc1C (centres undefined)	none (no result: p53 reactivation, GLP1R inv ag, GLP1R cytotox, ClpP mod, GLP1R ag)
COc1ccccc1C(CNC(=O)CCNS(=O)(=O)c1ccc(Br)cc1)N1CCCC1 (centres undefined)	GLP1R inv ag 10µM (no result: p53 reactivation, ClpP mod)
Cc1ccc(Cl)cc1NC(=O)c1ccc(-c2nc(CSc3ccccc3)c(C)o2)cc1	ClpP mod 13µM (no result: p53 reactivation, GLP1R ag)
Cn1c(=O)cc(SCC(=O)N2CCN(c3ccc(F)cc3)CC2)c2ccc(Cl)cc21	none (no result: p53 reactivation, GLP1R ag)
Cc1ccc(-n2ncc3c(NC4CCCCC4)ncnc32)cc1	GLP1R inv ag 10µM, ClpP mod inconclusive (no result: p53 reactivation, GLP1R ag)
COc1ccc(CN2C(=O)c3cccnc3C2=O)cc1S(=O)(=O)NCc1ccco1	none
OC(CN1CCOCC1)c1ccc(F)cc1 (centres undefined)	LDHA block inconclusive
COc1cc(/C=N/NC(=S)NC2CC3CC2C2C=CCC32)ccc1O (centres undefined)	GLP1R inv ag inconclusive, GLP1R cytotox 4.5µM, GLP1R ag inconclusive (no result: ClpP mod)
COc1ccccc1OCCNC(=O)c1ccccc1C	none
CN(C)C(CNC(=O)c1ccc(Br)cc1)c1ccco1 (centres undefined)	none (no result: ClpP mod)

Screening results: PubChem BioAssay, National Center for Advancing Translational Sciences (NCATS)
